# According to PubChem BioAssay:
# Calls of active or inactive are those of the source.
# Columns and labels:
# [1] = A549 cell viability effects, profiling panel, calcein-AM fluorescence, 48 h, basal (AID 1162); details: higher = more signal
# [2] = adipocyte viability effects, profiling panel, cell-based, 3T3-L1 adipocytes, calcein-AM fluorescence, 48 h, basal (AID 1163); details: 3T3-L1 adipocytes viability, higher = more signal
# [3] = HepG2 cell viability effects, profiling panel, calcein-AM fluorescence, 48 h, basal (AID 1164); details: higher = more signal
# [4] = MM1S cell viability effects, profiling panel, calcein-AM fluorescence, 48 h, basal (AID 1165); details: higher = more signal;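 note: viability of MM1S multiple myeloma cells under basal unstimulated conditions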
# [5] = basal RPMI8226 viability, no added stimulus, profiling panel, cell-based, calcein-AM fluorescence, 48 h, PK04 Diversity Set (AID 1166); details: RPMI8226 myeloma viability, higher = more signal;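 note: cells grown under basal conditions without added stimulus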
# [6] = basal HepG2 mitochondrial membrane potential changes, profiling panel, cell-based, JC-1 fluorescence, 24 h, 100 nL compound (AID 1167); details: higher = more signal
# [7] = basal 3T3-L1 adipocyte mitochondrial potential changes, profiling panel, cell-based, JC-1 fluorescence, 3T3-L1 adipocytes, 24 h, 100 nL compound (AID 1168); details: JC-1 mitochondrial fluorescence, higher = more signal, called active from +8 up or from −8 down
# [8] = basal RPMI8226 mitochondrial membrane potential changes, profiling panel, cell-based, JC-1 fluorescence, 24 h, 100 nL compound (AID 1169); details: RPMI8226 myeloma, JC-1 mitochondrial potential fluorescence, higher = more signal
# [9] = basal MM1S mitochondrial membrane potential changes, profiling panel, cell-based, JC-1 fluorescence, 24 h, 100 nL compound (AID 1170); details: higher = more signal
# [10] = A549 lung cancer cell viability effects, profiling panel, resazurin fluorescence, 24 h, PK04 Diversity Set (AID 1171); details: higher = more signal, called active from +8 up or from −8 down
# Note: test concentration not given here.
Compound,z-score [1],z-score [2],z-score [3],z-score [4],z-score [5],z-score [6],z-score [7],z-score [8],z-score [9],z-score [10]
COC(=O)Cn1c(C(=O)N(C)C)cc2c1C[C@H]1CN(C(=O)c3ccccc3)[C@@](Cc3ccccc3)(C(=O)OC)[C@@H]21,-0.314,0.275,-0.479,0.0914,-0.512,-1.11,-0.327 (inactive),-0.146,-1.11,0.374 (inactive)
C=CCC(OC(C)=O)[C@@H]1[C@@H](N(Cc2cccc3ccccc23)C(=O)c2ccc(C)cc2)c2cc(OCCCO)ccc2N1C(=O)Cc1ccc2ccccc2c1 (stereo not given in full),0.396,1.05,1.55,0.83,0.986,3.54,0.598 (inactive),0.152,-0.984,0.433 (inactive)
C=C(C)C1CN([C@H](CO)c2ccccc2)C(=O)/C1=C\c1ccccc1 (stereo not given in full),-0.121,1.55,0.0701,-0.313,-1.89,-1.11,0.0548 (inactive),0.354,-1.06,-0.846 (inactive)
CN(C)C(=O)[C@]1(CCS(=O)(=O)c2ccccc2)N=C(c2ccc(OCCCO)cc2)O[C@@H]1c1ccccc1CN=[N+]=[N-],-0.306,-0.0349,0.589,-1.29,0.382,-0.12,-0.197 (inactive),0.0522,-0.776,1.09 (inactive)
COc1cc2c(cc1OC)CN(C(=O)[C@@H]1[C@H]3C(=O)O[C@H](c4ccccc4)[C@H](c4ccccc4)N3[C@H](c3ccc(O)cc3)[C@@]13C(=O)Nc1ccc(C#CC4=CCCCC4)cc13)CC2,0.434,0.641,0.618,-0.126,-1.58,-0.948,0.165 (inactive),-0.733,0.328,0.175 (inactive)
C=C(COC)C(=O)CC[C@H](OC(C)=O)c1ccccc1OCCO,0.0878,2.22,-0.699,-3.39,-1.97,1.61,0.862 (inactive),-0.699,-1.18,-0.164 (inactive)
COC(=O)[C@@]1(Cc2ccccc2)[C@H]2c3cc(C(=O)N(C)C)n(CCF)c3C[C@H]2CN1C(=O)c1ccccc1,-1.23,-0.386,-0.561,0.258,-0.57,0.376,-0.874 (inactive),0.328,-0.294,-0.818 (inactive)
C=C(/C=C\CNS(=O)(=O)c1ccc(C)cc1)[C@H](O)[C@H]1CCCN1S(=O)(=O)c1ccccc1[N+](=O)[O-],-0.635,0.186,-1.3,-3.14,-1.51,-3.05,-0.955 (inactive),-0.938,-0.671,0.0403 (inactive)
COCCCNC(=O)[C@@]1(Cc2ccccc2I)c2ccccc2C(=O)N(Cc2ccccc2OC)[C@H]1c1ccc(CO)cc1,0.0588,-0.188,-0.387,-0.686,-1.58,1.44,-0.217 (inactive),-0.533,-0.151,-0.113 (inactive)
COC(=O)C(CC#Cc1ccc2c(c1)[C@]1(C(=O)N2)[C@H](C(=O)NC[C@H](O)c2ccccc2)[C@H]2C(=O)O[C@H](c3ccccc3)[C@H](c3ccccc3)N2[C@@H]1c1ccc(O)cc1)C(=O)OC,-0.244,-1.56,-0.0776,-1.46,-1.97,-2.14,-1.75 (inactive),-0.933,-0.492,0.489 (inactive)
CC(C)c1ccc(NN2C(C(O)c3ccccc3)C=CC3C(=O)N(c4ccccc4)C(=O)C32)cc1 (stereo not given),1.53,-1.6,1.22,-0.168,0.159,-1.13,0.821 (inactive),-0.197,-0.906,0.235 (inactive)
COc1ccc([Si](C)(C)[C@H]2[C@H](CCO)O[C@@]3(C(=O)N(Cc4ccccc4)c4ccc(NC(=O)[C@H](C)O)cc43)[C@@H]2C)cc1,-1.88,-1.49,-4.52,-2.62,-4.31,-2.86,0.364 (inactive),-0.961,-2.39,-3.18 (inactive)
C=CCOC(=O)[C@@H]1[C@H]2C(=O)O[C@H](c3ccccc3)[C@H](c3ccccc3)N2[C@H](c2ccc(OCCOC(=O)[C@@H]3C[C@@H]4C(=O)N[C@@H](CC(C)C)C(=O)N4[C@@H]3c3ccc(O)cc3)cc2)[C@@]12C(=O)Nc1ccc(I)cc12,-0.226,0.175,-0.0024,0.26,1.31,-1.61,0.872 (inactive),-0.575,-0.925,0.595 (inactive)
O=C1O[C@@H](c2ccccc2)[C@@H](c2ccccc2)N2[C@@H](c3ccc(OCCO)cc3)[C@]3(C(=O)Nc4ccc(C#CC5=CCCCC5)cc43)[C@@H](C(=O)Nc3nc4ccccc4s3)[C@H]12,0.583,0.0884,0.803,-1.69,-2.18,-3.08,-0.395 (inactive),-1.12,-1.92,-1.27 (inactive)
[N-]=[N+]=NCc1ccccc1[C@H]1OC(c2ccc(OCCCO)cc2)=N[C@@]1(CCS(=O)(=O)c1ccccc1)C(=O)NCCN1CCOCC1,1.69,-0.328,1.14,-1.03,0.511,0.418,-0.221 (inactive),-0.556,-0.801,0.0651 (inactive)
COC(=O)[C@@]1(Cc2ccc(F)cc2)[C@H]2c3cc(C(=O)N(C)C)n(Cc4ccsc4Br)c3C[C@H]2CN1C(=O)c1ccccc1,-0.981,-0.291,0.191,-0.766,-0.985,2.64,0.18 (inactive),0.415,-1.17,-0.836 (inactive)
CCN1C(=O)C2CC(=O)C3C(CN(S(=O)(=O)c4ccc(C)cc4)C3c3ccc(C)cc3)C2C1=O (stereo not given),0.159,-0.902,0.118,1.03,0.0667,-0.167,-0.00388 (inactive),-0.129,-1.25,-0.064 (inactive)
CCCCN1CC=CC23O[C@@H]4/C=C\CCCOC(=O)C4[C@H]2C(=O)N(CCCCCCO)[C@@H]3C1=O (stereo not given in full),-0.0075,1.61,0.331,1.42,0.88,0.608,1.38 (inactive),0.16,-1.05,0.851 (inactive)
C=CCNC(=O)[C@@H]1[C@H]2C(=O)O[C@H](c3ccccc3)[C@H](c3ccccc3)N2[C@H](c2ccc(O)cc2)[C@@]12C(=O)N(C(=O)OCCOC)c1ccc(C#CCC(C(=O)OC)C(=O)OC)cc12,0.468,0.0473,0.419,-1.83,-2.88,0.206,0.605 (inactive),-0.161,-0.012,-0.419 (inactive)
O=C/C=C/c1ccc(-c2ccccc2)cc1,0.252,0.919,-1.45,-3.23,-4.15,-0.253,0.965 (inactive),-0.853,-3.05,-0.539 (inactive)
CC(C)c1ccc(NN2C(C(O)C3=C[C@H]4C[C@@H](C3)C4(C)C)C=CC3C(=O)N(c4ccccc4)C(=O)C32)cc1 (stereo not given in full),0.0464,-0.395,0.165,-1.16,-1.04,-2.56,-0.401 (inactive),-0.366,0.758,-0.186 (inactive)
CCCCCN1CC=CC23O[C@@H]4/C=C\CCCOC(=O)C4[C@H]2C(=O)N(CCO)[C@@H]3C1=O (stereo not given in full),0.415,1.64,0.0134,1.59,0.218,-0.242,-0.428 (inactive),0.699,-0.307,-0.231 (inactive)
CCOC(=O)C1=CCC(c2cccn2C(=O)OC(C)(C)C)N(S(=O)(=O)c2ccc(C)cc2)C1 (stereo not given),-0.982,-0.838,-0.168,-3.2,-3.67,2.22,0.066 (inactive),-1.11,-2.93,-0.373 (inactive)
COc1ccc(C(=O)Nc2ccc(CN3C(=O)[C@@]4(O[C@@H](CC(=O)N(CCO)Cc5ccccc5)[C@H]([Si](C)(C)c5ccc(OC)cc5)[C@H]4C)c4ccccc43)cc2)cc1,-0.86,1.4,-1.04,-0.507,-1.47,0.656,0.816 (inactive),-0.931,-0.493,-0.861 (inactive)
COc1ccc(C(=O)Nc2ccc(CN3C(=O)[C@]4(O[C@H](CC(=O)N(CCO)Cc5ccccc5)[C@@H]([Si](C)(C)c5ccc(OC)cc5)[C@@H]4C)c4ccccc43)cc2)cc1,-0.937,1.19,-1.52,-1.92,-2.73,0.353,0.324 (inactive),-1.02,-0.692,-2.04 (inactive)
Cc1ccc(S(=O)(=O)N2[C@@H](c3ccccc3)C(C(=O)O)=CC[C@H]2c2ccc(F)cc2)cc1,-0.996,0.31,-0.73,0.102,-0.296,-0.699,0.2 (inactive),0.597,-1.09,0.649 (inactive)
COC(=O)C(CC#Cc1ccc2c(c1)[C@]1(C(=O)N2)[C@H](c2ccccc2OCCO)N2[C@H](c3ccccc3)[C@H](c3ccccc3)OC(=O)[C@H]2[C@@H]1C(=O)N1CCN(c2ncccn2)CC1)C(=O)OC,-0.071,-1.46,0.496,-3.23,-4.35,-0.735,0.181 (inactive),-1.11,-1.92,0.103 (inactive)
O=C(CS)NCCCCCCNC(=O)[C@H]1C[C@H]2C(=O)NCC(=O)N2[C@H]1c1cccc(OCCO)c1,-0.109,1.18,-0.232,-0.436,-1.09,-0.407,0.225 (inactive),0.211,-0.497,-0.15 (inactive)
Cc1ccc(S[C@]2(C(=O)NCCN3CCOCC3)CC(=O)N(C(C)C)[C@@H]2c2ccc(CO)cc2I)cc1,2.91,0.557,2.66,-2.39,-1.47,1.64,0.604 (inactive),-1.01,-0.635,-1.13 (inactive)
